# Screening data as filed in PubChem.
# RORgamma inh: qHTS for inhibitors of ROR gamma transcriptional activity; Drosophila S2 Gal4-RORgamma UAS-luciferase reporter, 20 h; Potency, µM (titrated, usually from 53.6 µM), for the others: top-dose activity change, negative = inhibition, actives largely listed as inhibitors; Nuclear receptor ROR-gamma (Mus musculus), P51450; 310,000 tested, 5.4% active; note: potency is the fitted concentration of half-maximal effect; nearly all actives have a fitted effect of over 60% in size
#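 Using a luciferase readout, inhibitors were identified by reduced reporter activity in Drosophila cells coexpressing a copper-inducible Gal4–ROR gamma fusion and UAS-driven Photinus luciferase, incubated 20 hr after 700 uM copper sulfate.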
# Gal4-VP16 FLuc: VP16 counterscreen qHTS for inhibitors of ROR gamma transcriptional activity; Potency, µM (doses to about 53.6 µM), for the others: at the top dose activity, negative = inhibition, most hits filed as inhibitors; 310,000 tested, 3.5% active; Drosophila S2 Gal4-VP16 UAS-luciferase, luminescence, 20 h; AID 2546, 2010;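 note: Gal4-VP16 expression switched on by copper sulfate through the metallothionein promoter; potency is the fitted concentration of half-maximal effect; nearly all actives have a fitted effect of over 50% in size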
# CtBP-E1A blk: qHTS Assay for Inhibitors of the CtBP/E1A Interaction | activity change, % (no concentration beside the values) | 340,000 tested, 0.49% active | AlphaScreen GST-E1A/His-CtBP binding, 1536-well; stronger effect = lower value | CtBP / adenovirus E1A interaction (AlphaScreen); in the data active = activity change below about -65%; inconclusive = mostly about -30% to -63%
#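 In 5 uL wells, 23 nL compound meets equimolar GST-E1A and His-CtBP (5X stock 125 nM each) for 2 h, 37 °C. Beads (5X, 50 ug/mL) then 1 h, 37 °C, dark.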
# Six1-Eya2 inh: qHTS Assay for Inhibitors of the Six1/Eya2 Interaction. Homeobox protein SIX1 (Homo sapiens) + Protein phosphatase EYA2 (Homo sapiens), …. AlphaScreen GST-Six1/His-Eya2 binding, biochemical; stronger effect = lower value. activity change, % (concentration not given with the values). 360,000 tested, 0.56% active. AID 651725, 2012; in the data active = activity change below about -65%; inconclusive = mostly about -30% to -63%
#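 Homogeneous AlphaScreen proximity assay pairing GST-Six1 with His-tagged Eya2 (added as 5X mix: 250 nM and 500 nM) in 50 mM Tris pH 8.0, 300 mM NaCl, 1 mM TCEP. Glutathione donor and nickel acceptor beads; 1 h, 37 °C, dark.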
# PKM2 activator: qHTS Assay for Activators of Human Muscle isoform 2 Pyruvate Kinase; purified PKM2, Kinase-Glo ATP luminescence, activation; response scale: 0% is enzyme alone, no compound; 260,000 tested, 0.34% active; Potency, µM (titrated, usually from 57.5 µM), for the others: at the top dose activation, usual class: activators; AID 1631, 2009; Pyruvate kinase PKM (Homo sapiens), P14618; note: potency is the fitted concentration of half-maximal effect; nearly all actives have a fitted effect of over 55% in size
# Target sequence (P14618 whole entry, looked up, canonical isoform): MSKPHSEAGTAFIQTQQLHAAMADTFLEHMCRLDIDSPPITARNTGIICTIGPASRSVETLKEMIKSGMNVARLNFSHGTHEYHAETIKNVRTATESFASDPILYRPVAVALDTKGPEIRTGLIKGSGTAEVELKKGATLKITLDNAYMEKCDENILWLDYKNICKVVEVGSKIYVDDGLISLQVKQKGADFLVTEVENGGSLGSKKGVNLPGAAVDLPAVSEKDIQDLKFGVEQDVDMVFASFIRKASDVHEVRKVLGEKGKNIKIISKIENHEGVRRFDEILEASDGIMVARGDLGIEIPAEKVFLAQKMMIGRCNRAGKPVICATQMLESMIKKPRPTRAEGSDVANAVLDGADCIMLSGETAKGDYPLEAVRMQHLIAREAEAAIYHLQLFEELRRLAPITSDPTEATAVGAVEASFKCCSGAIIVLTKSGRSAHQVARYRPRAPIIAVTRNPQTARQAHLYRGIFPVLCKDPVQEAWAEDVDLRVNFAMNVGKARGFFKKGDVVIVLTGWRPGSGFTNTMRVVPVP
#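 Kinase-Glo luminescence reports ATP generated from ADP (0.1 mM) and PEP (0.5 mM) by purified hPK-M2 after 1 h at room temperature, pH 7.2 imidazole buffer; intermediate enzyme activity allows detecting inhibitors and activators.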
# Starred values were filed as active, the others as inactive; ? = inconclusive; . = not tested or not shown; [ ] = another dose, or the depositor's remark. An excerpt weighted towards active compounds, which were near 5.6% of everything screened. Unless noted, calls come from the whole dose curve; as a rule, active = well fitted curve in the direction sought with a large enough effect; inconclusive = small, poorly fitted or top-dose-only effect, or another doubt; inactive = no such curve, though single readings can be large; an effect the other way counts as inactive or inconclusive. % is set by controls: 0 for no effect and ±100 for the full control effect.
SMILES,RORgamma inh,Gal4-VP16 FLuc,CtBP-E1A blk,Six1-Eya2 inh,PKM2 activator
CCOC(=O)CSc1nc2ccccc2c(=O)n1Cc1ccco1,5%,0%,15,-4,11%
CC1CCN(C2=C(NS(=O)(=O)c3ccc(Cl)cc3)C(=O)c3ccccc3C2=O)CC1,11µM*,?,?,-30,-10%
S=c1[nH]c2cc(Cl)ccc2s1,13µM*,?,5,5,4%
O=C(Nc1ccc(N2CCOCC2)cc1)c1cnsn1,2µM*,1.8µM*,.,6,-20%
Nc1nonc1-c1nc2ccccc2n1Cc1ccc(F)cc1Cl,16µM*,?,.,12,-2%
S=C(NCCSCc1c(Cl)cccc1Cl)Nc1ccccc1,2µM*,5µM*,-8,-11,7%
CCCC(=O)NC(=S)Nc1ccc(N2CCOCC2)c(Cl)c1,13µM*,?,.,0,1%
Cc1c(Cl)cccc1NC(=S)NN1CCOCC1,10µM*,?,7,-1,0%
CC1C(=O)NN=C1C(=O)N/N=C\C(Br)=C\c1ccccc1 (stereo not drawn),1.3µM*,1.6µM*,?,-14,-17%
COc1ccc(C(=O)Cn2c(C)nc([N+](=O)[O-])c2Br)cc1,-32%,?,-4,1,-2%
COc1cnc(-c2ccccn2)nc1Sc1c(Cl)cccc1Cl,3.2µM*,10µM*,-21,-9,-2%
Cc1cc(C)n(CC(=O)N/N=C/c2cc(Br)cc([N+](=O)[O-])c2O)n1,0.63µM*,0.89µM*,.,?,0%
Cc1ccc2nc(-c3ccc(NC(=O)Cc4cccs4)cc3)[nH]c2c1,?,?,9,4,-4%
CCN(CC)CCn1c2c(c(SCC(=O)Nc3nccs3)nc1=O)CCCC2,.,.,-16,-2,.
COCCCNC(CC(=O)Nc1cc(C)cc(C)c1)C(=O)O (stereo not drawn),.,.,-13,4,.
CCOC(=O)[C@@H]1[C@H]2COc3cc(OC)ccc3[C@@H]2N2C(=O)N(c3cccc(F)c3)C(=O)[C@]12C,16%,-2%,-1,-1,-1%
COC(=O)C1(Cc2ccc3c(c2)CCC3)Cc2ccc3c(c2C1=O)CCC3 (stereo not drawn),.,.,10,20,.
O=C(c1cc(-c2ccc3c(c2)OCO3)on1)N1CCOCC1,10µM*,7.9µM*,1,2,-18%
Cc1cc(=O)oc2cc(O[C@@H]3O[C@H](C(=O)O)[C@@H](O)[C@H](O)[C@H]3O)ccc12,14%,-1%,.,.,.
Cc1ccc(-c2noc(CNS(=O)(=O)c3ccccc3)n2)cc1,22%,-15%,2,3,-1%
CCn1c(-c2nn(C)cc2Cl)n[nH]c1=S,11µM*,?,4,3,-23%
CCCOc1ccc(CNC(=S)Nc2ccccc2)cc1Cl,5µM*,7.1µM*,0,-1,.
COc1c(C(=O)NC(=S)Nc2nnn(C)n2)cc2ccccc2c1Br,2.5µM*,4µM*,-3,20,0%
CC(C)(C)OC(=O)NCc1ccc(CNC(=O)c2nc[nH]c2C(=O)N2CCN(C(=O)OC(C)(C)C)CC2)cc1,.,.,4,2,.
CCC(CO)NCc1ccc(OCC(O)c2ccccc2)c(OC)c1 (stereo not drawn),-52%,0%,3,3,-3%[11.5 µM]
SMILES,RORgamma inh,Gal4-VP16 FLuc,CtBP-E1A blk,Six1-Eya2 inh,PKM2 activator
COc1ccc(OC)c(NC(=S)N2CCCC2)c1,-6%,3%,1,4,-7%
Cc1cccnc1NC(=S)NC(=O)c1cccs1,4µM*,10µM*,-3,-1,-14%
Cc1cnc(CNc2nc(-c3ccc(N(C)C)cc3)nc3ccccc23)cn1,?,11µM*,.,.,.
Cc1c(C(C)NC(=O)c2cc(COc3cccc4cnccc34)on2)cnn1C (stereo not drawn),-27%,13µM*,.,-5,.
COc1cccc(C(=O)Oc2c(Br)cc(Br)cc2/C=N/NC(=O)c2cc(C)[nH]n2)c1,-16%,22µM*,.,?,6%
N#CC(c1ccc(O)cc1)N1CCN(C(C#N)c2ccc(O)cc2)CC1 (stereo not drawn),.,.,0,20,.
COc1ccc(NC(=O)N2CCC(n3cnc4ccccc43)CC2)cc1,29%,-2%,-2,0,2%
CNc1ccccc1C(C)(C)c1cc(-c2cccc(Br)c2)no1,?,16µM*,-4,-1,-3%
O=C(NC1CCN(C(=O)Nc2ccccc2Cl)CC1)c1cccc(F)c1,-9%,7%,7,3,0%
CCCCNC(=S)NNC(=O)c1csc2c1CCC(C)C2 (stereo not drawn),?,-19%,-4,0,4%
O=C(NNc1ccccc1)c1ccc(Cl)c(Cl)c1,.,.,3,-4,.
COc1cccc(/C=C/C(=O)OCC(=O)NCC2CCCO2)c1OC (stereo not drawn),-7%,4%,11,11,-23%
COc1ccc(C2Nc3ccccc3C(=O)N2Cc2ccco2)cc1COc1ccc(F)cc1 (stereo not drawn),?,?,0,-12,14µM*
NNc1nc(-c2ccccc2)c2cc(Br)ccc2n1,2.5µM*,-14%,-2,-4,.
O=C(CCC(=O)Nc1ccc(Br)cc1)N/N=C/c1ccccc1O,?,?,-1,5,.
C[C@@H]1C2CC(C/C2=N\NC(=O)c2ccncc2)C1(C)C (stereo partly drawn),7.9µM*,13µM*,.,10,.
CCCCC(=O)Nc1ccc(C(=O)NNC(=S)NC(=O)c2ccco2)cc1,13%,20%,-1,-5,6%
O=c1[nH]c2ccc(Cl)cc2c(-c2ccccc2)c1CN1CCOCC1,-1%[10 µM],3%,-81*,-73*,4%
O=C(CSc1ccc(-c2ccccn2)nn1)c1ccccc1,?,5%,-88*,-86*,-8%
CCc1ccccc1-n1c(-c2ccncc2)n[nH]c1=S,?,?,0,5,-1%
COc1ccc(C(C)(O)c2nc(-c3cnc4ccccc4c3)cs2)cc1 (stereo not drawn),.,.,-1,-5,.
COc1ccc(C(=O)Nn2c(SCC(=O)c3ccccc3)nc3ccccc3c2=O)cc1,11µM*,?,-10,-2,-7%
O=C(Nc1cccc(C(F)(F)F)c1)c1cccnc1,23%,5%,3,-1,-5%
O=S(=O)(NNc1ncc(C(F)(F)F)cc1Cl)c1ccccc1,.,.,-14,13,.
Cc1cc2c(cc1S(=O)(=O)N1CCN(c3cccc(C)c3C)CC1)OCCN2C,-14%,4%,?,-15,2%
Brc1ccc(-n2cc(-c3ccccc3)c3c(NN4CCOCC4)ncnc32)cc1,6.3µM*,?,-11,-2,2%
